Results on six compounds are retold here after PubChem BioAssay (EPA / NIEHS).

Calls of active or inactive are those of the source. Rule for the calls: active = hit-call score of the fitted dose curve at least 0.9, where 1 is the maximum; inactive = score below 0.9.

What all share (conditions): mRNA level, 48 h; actives raise or lower the signal
Read-out in experiment [1]: ATP-citrate lyase (ACLY), ACLY (gene 47)
Nature of the experiment: LTEA_HepaRG_ACLY: Life Technologies and Expression Analysis (LTEA) Assay for ATP-citrate lyase (ACLY) using HepaRG (AID 2283466). An outline of the steps:
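Differentiated human HepaRG cells in serum-free induction medium exposed 48 h, in duplicate, to eight half-log concentrations from 100 uM top in 0.5% DMSO; ACLY mRNA measured by qRT-PCR, normalized to ACTB, GAPDH, POLR2A, fitted bidirectionally versus DMSO.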

Read-out in experiment [2]: Peroxisomal acyl-coenzyme A oxidase 1 (ACOX1) gene, ACOX1 (gene 51)
Nature of the experiment: LTEA_HepaRG_ACOX1: Life Technologies and Expression Analysis (LTEA) Assay for Peroxisomal acyl-coenzyme A oxidase 1 (ACOX1) gene using HepaRG (AID 2283467). An outline of the steps: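 Differentiated human HepaRG cells were exposed in duplicate for 48 h in serum-free induction medium to eight half-log concentrations up to 100 uM in 0.5% DMSO. ACOX1 mRNA was then quantified by TaqMan qRT-PCR, normalized to ACTB, GAPDH and POLR2A.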

Read-out in experiment [3]: Alkaline Phosphatase, Placental (ALPP) gene, ALPP (gene 250)
Kind of experiment: LTEA_HepaRG_ALPP: Life Technologies and Expression Analysis (LTEA) Assay for Alkaline Phosphatase, Placental (ALPP) gene using HepaRG (AID 2283468). An outline of the steps: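 Expression of ALPP was quantified by qRT-PCR against three housekeeping genes in human HepaRG cultures treated for 48 h with an eight-point concentration series up to 100 uM. Activity in either direction was fitted relative to 0.5% DMSO.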

Read-out in experiment [4]: Bcl-2 (BAD) gene, BAD (gene 572)
Kind of experiment: LTEA_HepaRG_BAD: Life Technologies and Expression Analysis (LTEA) Assay for Bcl-2 (BAD) gene using HepaRG (AID 2283469). In outline: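 Differentiated human HepaRG cells in serum-free induction medium were exposed in duplicate for 48 h to eight concentrations (top 100 uM, half-log steps, 0.5% DMSO). BAD mRNA was quantified by qRT-PCR normalised to ACTB, GAPDH and POLR2A, with bidirectional fitting versus DMSO.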

Read-out in experiment [5]: Bcl-2 (BAX) gene, BAX (gene 581)
Kind of experiment: LTEA_HepaRG_BAX: Life Technologies and Expression Analysis (LTEA) Assay for Bcl-2 (BAX) gene using HepaRG (AID 2283470). An outline of the steps:
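HepaRG (human liver), 48 h exposure, duplicate wells. 8-pt curve, half-log from 100 uM, 0.5% DMSO. BAX transcript by TaqMan qRT-PCR; ACTB/GAPDH/POLR2A normalization; gain or loss vs DMSO baseline.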

Read-out in experiment [6]: adenosine kinase (ADK) gene, ADK (gene 132)
Nature of the experiment: LTEA_HepaRG_ADK: Life Technologies and Expression Analysis (LTEA) Assay for adenosine kinase (ADK) gene using HepaRG (AID 2283471). An outline of the steps:
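Differentiated HepaRG cells dosed 48 h in serum-free induction medium, 0.5% DMSO vehicle, eight half-log concentrations from 100 uM, in duplicate. ADK mRNA by TaqMan qRT-PCR normalised to ACTB, GAPDH, POLR2A; bidirectional fit versus DMSO.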

Read-out in experiment [7]: Alpha-fetoprotein (AFP) gene, AFP (gene 174)
Nature of the experiment: LTEA_HepaRG_AFP: Life Technologies and Expression Analysis (LTEA) Assay for Alpha-fetoprotein (AFP) gene using HepaRG (AID 2283472). In outline:
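HepaRG, single lot; 48 h post-plating -> serum-free induction medium; cpd 8-pt, 100 uM top, half-log, 0.5% DMSO, duplicate, 48 h. RNA -> qRT-PCR AFP, norm ACTB/GAPDH/POLR2A. Bidirectional fit vs DMSO.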

Read-out in experiment [8]: BCL2L11 (gene 10018)
Nature of the experiment: LTEA_HepaRG_BCL2L11: Life Technologies and Expression Analysis (LTEA) Assay for Bcl-2 (BCL2L11) gene using HepaRG (AID 2283473). An outline of the steps:
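Cells were plated, cultured 48 h, switched to serum-free induction medium, then dosed in duplicate for 48 h at eight half-log concentrations up to 100 uM. Lysates underwent RNA isolation and TaqMan qRT-PCR; gain or loss versus DMSO was fitted.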

Read-out in experiment [9]: Apolipoprotein A-V (APOA5) gene, APOA5 (gene 116519)
Kind of experiment: LTEA_HepaRG_APOA5: Life Technologies and Expression Analysis (LTEA) Assay for Apolipoprotein A-V (APOA5) gene using HepaRG (AID 2283474). In outline:
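Human liver HepaRG cells are treated 48 h with test chemicals (100 uM top, half-log dilutions, 0.5% DMSO). APOA5 mRNA induction or loss is measured by qRT-PCR relative to vehicle.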

Read-out in experiment [10]: Apoptosis regulator Bcl-2 (Homo sapiens) (UniProt P10415)
Nature of the experiment: LTEA_HepaRG_BCL2: Life Technologies and Expression Analysis (LTEA) Assay for Bcl-2 gene using HepaRG (AID 2283475). In outline:
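HepaRG, plated 48 h then switched to serum-free induction medium; dosed 48 h, 8 conc. (max 100 uM, half-log steps), duplicate, 0.5% DMSO. Lysis in RLT, RNA isolated, TaqMan qRT-PCR for BCL2; ACTB/GAPDH/POLR2A normalisation; bidirectional fit vs DMSO.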

Read-out in experiment [11]: Bcl-2 (BID) gene, BID (gene 637)
Nature of the experiment: LTEA_HepaRG_BID: Life Technologies and Expression Analysis (LTEA) Assay for Bcl-2 (BID) gene using HepaRG (AID 2283476). An outline of the steps:
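Transcript levels of BID, measured by qRT-PCR and normalized to three housekeeping genes, were fitted bidirectionally against DMSO controls. Cells were HepaRG, dosed 48 h at up to 100 uM.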

Read-out in experiment [12]: Caspase-3 (Homo sapiens) (UniProt P42574)
Kind of experiment: LTEA_HepaRG_CASP3: Life Technologies and Expression Analysis (LTEA) Assay for cysteine-aspartic acid protease (CASP3) using HepaRG (AID 2283477). In outline: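 In HepaRG liver cells dosed for 48 h at up to 100 uM (eight-point, duplicate), CASP3 expression changes are scored by qRT-PCR. Activity is fitted in both directions with 0.5% DMSO as baseline.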

Read-out in experiment [13]: Cytochrome P450 (CYP24A1), CYP24A1 (gene 1591)
Kind of experiment: LTEA_HepaRG_CYP24A1: Life Technologies and Expression Analysis (LTEA) Assay for Cytochrome P450 (CYP24A1) using HepaRG (AID 2283478). An outline of the steps: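 Human liver HepaRG cultures receive each chemical for 48 h across an eight-point half-log series topping at 100 uM in 0.5% DMSO. Induction or suppression of CYP24A1 mRNA is scored relative to vehicle after housekeeping-gene normalization.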

Read-out in experiment [14]: Cytochrome P450 (CYP1A2), CYP1A2 (gene 1544)
Kind of experiment: LTEA_HepaRG_CYP1A2: Life Technologies and Expression Analysis (LTEA) Assay for Cytochrome P450 (CYP1A2) using HepaRG (AID 2283479). In outline:
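Assesses CYP1A2 mRNA in human HepaRG liver cells after 48 h chemical exposure at up to 100 uM. Values come from qRT-PCR with bidirectional curve fitting relative to DMSO.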

Read-out in experiment [15]: cysteine-aspartic acid protease (CASP8), CASP8 (gene 841)
Kind of experiment: LTEA_HepaRG_CASP8: Life Technologies and Expression Analysis (LTEA) Assay for cysteine-aspartic acid protease (CASP8) using HepaRG (AID 2283480). In outline:
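Differentiated human HepaRG cells, plated 48 h then switched to serum-free induction medium, were exposed in duplicate for 48 h to 8 half-log concentrations up to 100 uM in 0.5% DMSO. CASP8 mRNA was quantified by qRT-PCR, normalized to ACTB/GAPDH/POLR2A.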

Read-out in experiment [16]: Cytochrome P450 (CYP2B6), CYP2B6 (gene 1555)
Nature of the experiment: LTEA_HepaRG_CYP2B6: Life Technologies and Expression Analysis (LTEA) Assay for Cytochrome P450 (CYP2B6) using HepaRG (AID 2283481). An outline of the steps: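 Using 48 h treatment of HepaRG cells in serum-free induction medium, concentrations spanned half-log steps from 100 uM in 0.5% DMSO vehicle. CYP2B6 mRNA induction or loss is scored by qRT-PCR against DMSO.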

Read-out in experiment [17]: Cytochrome P450 2C19 (Homo sapiens) (UniProt P33261)
Kind of experiment: LTEA_HepaRG_CYP2C19: Life Technologies and Expression Analysis (LTEA) Assay for CYP2C19 using HepaRG (AID 2283482). In outline: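 Human HepaRG liver cells received test chemicals for 48 h (highest 100 uM, half-log dilutions in 0.5% DMSO). CYP2C19 mRNA induction or loss is read by multiplexed qRT-PCR and fitted in both directions versus vehicle.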

Read-out in experiment [18]: CYP2C8 (gene 1558)
Kind of experiment: LTEA_HepaRG_CYP2C8: Life Technologies and Expression Analysis (LTEA) Assay for CYP2C8 using HepaRG (AID 2283483). An outline of the steps: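 Differentiated human HepaRG cells were exposed for 48 h in serum-free induction medium to eight half-log concentrations up to 100 uM in 0.5% DMSO, in duplicate. CYP2C8 mRNA was measured by TaqMan qRT-PCR, normalized to ACTB, GAPDH and POLR2A, and fitted bidirectionally against DMSO.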

Read-out in experiment [19]: CYP2E1 (gene 1571)
Kind of experiment: LTEA_HepaRG_CYP2E1: Life Technologies and Expression Analysis (LTEA) Assay for CYP2E1 using HepaRG (AID 2283485). In outline: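 Human liver line HepaRG, plated 48 h, then serum-free induction medium + chemical x 48 h; 8-pt CRC from 100 uM, half-log, 0.5% DMSO, n=2. Readout: CYP2E1 mRNA qRT-PCR vs ACTB/GAPDH/POLR2A; bidirectional fit vs DMSO.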

Chain of Cytochrome P450 2C19 (Homo sapiens) (P33261 whole entry, looked up): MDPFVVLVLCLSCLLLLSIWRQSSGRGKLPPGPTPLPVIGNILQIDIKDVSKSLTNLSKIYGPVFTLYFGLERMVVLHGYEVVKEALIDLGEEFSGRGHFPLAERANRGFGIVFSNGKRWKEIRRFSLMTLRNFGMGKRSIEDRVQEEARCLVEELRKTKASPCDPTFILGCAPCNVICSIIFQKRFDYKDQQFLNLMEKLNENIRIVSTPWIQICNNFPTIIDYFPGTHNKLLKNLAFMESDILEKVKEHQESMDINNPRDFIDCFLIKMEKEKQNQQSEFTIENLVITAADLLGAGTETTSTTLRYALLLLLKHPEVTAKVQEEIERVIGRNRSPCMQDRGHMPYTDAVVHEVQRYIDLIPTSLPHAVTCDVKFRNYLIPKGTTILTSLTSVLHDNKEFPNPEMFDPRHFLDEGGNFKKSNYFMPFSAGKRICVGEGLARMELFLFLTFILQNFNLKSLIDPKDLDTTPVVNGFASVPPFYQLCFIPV
Chain of Caspase-3 (Homo sapiens) (P42574 whole entry, looked up): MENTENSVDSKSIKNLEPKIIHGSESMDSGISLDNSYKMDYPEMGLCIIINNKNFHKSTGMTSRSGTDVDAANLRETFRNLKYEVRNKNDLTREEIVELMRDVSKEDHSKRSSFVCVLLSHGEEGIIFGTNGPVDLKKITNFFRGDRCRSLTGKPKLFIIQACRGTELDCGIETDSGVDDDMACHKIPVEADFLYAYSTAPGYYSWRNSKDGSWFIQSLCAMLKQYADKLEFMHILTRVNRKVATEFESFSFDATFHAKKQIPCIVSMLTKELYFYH
Chain of Apoptosis regulator Bcl-2 (Homo sapiens) (P10415 whole entry, looked up): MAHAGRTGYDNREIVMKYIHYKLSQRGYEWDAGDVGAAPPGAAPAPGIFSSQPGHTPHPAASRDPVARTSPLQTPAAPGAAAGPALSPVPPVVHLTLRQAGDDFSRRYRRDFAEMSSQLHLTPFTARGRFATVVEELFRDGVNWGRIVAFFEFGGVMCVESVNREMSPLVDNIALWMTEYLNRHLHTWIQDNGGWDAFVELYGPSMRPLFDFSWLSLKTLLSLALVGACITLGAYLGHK

The AC50 is the concentration at which the activity in the assay is half-maximal. Turning to `CCCCCCCCCC[N+](C)(C)CCCCCCCCCC`, the compound was classed as inactive in experiment [1], in experiment [4], in experiment [7], in experiment [8], in experiment [9] and in experiment [10]. For the same compound, the call in experiment [11], in experiment [13], in experiment [14], in experiment [15], in [16] and in [17] was inactive. Also, the compound was called inactive in experiment [18] and in experiment [19]. Besides, the AC50 is 76.4 µM (active) in [2]; 90.5 µM (active) in experiment [3]; 60.3 µM (active) in [5]; 79.1 µM (active) in experiment [6]; 75.9 µM (active) in [12].
Turning to `CCCN(CCC)N=O`, the call in experiment [1], in experiment [2], in experiment [3], in experiment [4], in [5] and in experiment [6] was inactive. Moreover, the compound was called inactive in experiment [7], in experiment [8], in experiment [9], in [10], in [11] and in experiment [12]. The call in experiment [13], in experiment [14], in experiment [15], in [17], in experiment [18] and in [19] was inactive. Besides, in experiment [16], the AC50 was 11 µM (active).
In the case of `CCOP(=S)(OCC)SCSC(C)(C)C`, the outcome in experiment [1], in experiment [2], in experiment [3], in [4], in experiment [5] and in [6] was inactive. For the same compound, the result in experiment [8], in [9], in [10], in [11], in experiment [12] and in experiment [13] was inactive. Besides, the result in [14], in experiment [15], in [16], in experiment [17] and in experiment [18] was inactive. Also, the AC50 was 29.5 µM (active) in experiment [7] and 28.8 µM (active) in experiment [19].
As to `Cc1cccc([N+](=O)[O-])c1`, the outcome in [1], in [2], in [3], in experiment [4], in experiment [5] and in experiment [6] was inactive. Moreover, the compound was called inactive in experiment [7], in [8], in experiment [9], in experiment [10], in experiment [11] and in experiment [12]. For the same compound, the compound was classed as inactive in experiment [13], in experiment [14], in experiment [15], in experiment [17], in experiment [18] and in experiment [19]. For the same compound, the AC50 in experiment [16] was 8.74 µM (active).
In the case of `CCCCCCCCOC(=O)c1ccccc1C(=O)OCCCCCCCC`, the result in [1], in experiment [2], in experiment [3], in [4], in experiment [5] and in experiment [6] was inactive. The compound was classed as inactive in experiment [7], in [8], in [9], in experiment [10], in [11] and in [12]. The call in [13], in experiment [14], in experiment [15], in experiment [17], in experiment [18] and in [19] was inactive. The AC50 in experiment [16] was 16.3 µM (active).
Take `ClC1=C(Cl)[C@]2(Cl)[C@@H]3[C@@H]4C[C@@H]([C@H]5O[C@@H]45)[C@@H]3[C@@]1(Cl)C2(Cl)Cl`: the AC50 in experiment [1] is 0.033 µM (active); in experiment [2], 0.0311 µM (active); in experiment [6], 0.0386 µM (active); in experiment [7], 0.0145 µM (active); in experiment [10], 50 µM (active); in [12], 0.0261 µM (active). Also, the values for the AC50 in [16], in experiment [17] and in experiment [19] were 1.58 µM (active), 12.3 µM (active) and 22.4 µM (active), respectively. Further, the compound was classed as inactive in experiment [3], in experiment [4], in experiment [5], in [8], in experiment [9] and in experiment [11]. Further, the call in experiment [13], in experiment [14] and in [15] was inactive.
